Bioassay records from PubChem BioAssay.
NR3A LBD binder: modulates the human NR3A ligand-binding domain | hit rate 2.5% among 340,000 | NR3A LBD differential scanning fluorimetry, Tm shift; 0% = protein alone, 100% = glycine-bound protein | AID 1259313 | Tm shift relative to glycine control, % at 25 µM;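 active means melting temperature shift of at least 10% of the positive control shift, at one fixed dose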
ADAM10 inh: inhibits human ADAM10; O14672; recombinant ADAM10, EDANS/DABCYL FRET peptide cleavage, 3 h; inhibition, % at 7 µM; hit rate 0.62% among 370,000; AID 720582;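 active means inhibition above a per-campaign cutoff equal to the mean of compounds falling between control-based bounds plus 3 SD, cut at about 20% in these data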;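 further: 0% = DMSO wells while the 100% control is not disclosed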
FAS TE block: blocks the thioesterase domain of human fatty acid synthase | inhibition, % at 15 µM | hit rate 0.67% among 360,000 | AID 602261 | recombinant FAS-TE, OMFH fluorogenic substrate, fluorescence endpoint | P49327;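 active means compounds whose normalised, plate-corrected inhibition of enzyme fluorescence in the single-dose primary screen is 50% or more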;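 further: 0% = DMSO with enzyme and 100% = substrate without enzyme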
KLK7 zymogen act: proKLK7 (human) activation, primary screen; P49862; purified proKLK7, EDANS-DABCYL substrate fluorescence; 100% is mature enzyme control, 0% vehicle; activation, % at 7 µM; hit rate 0.9% among 370,000; AID 652039;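 active means activation above the mean of all tested compounds plus 3 SD, computed per campaign excluding outliers beyond control limits, cut at about 13% in these data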
ADAM17 inh: inhibitors of human ADAM17; inhibition, % at 6.95 µM; recombinant ADAM17, EDANS/DABCYL FRET peptide cleavage; hit rate 0.83% among 370,000;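 active means inhibition above the mean of compounds lying between control limits plus 3 SD, set per campaign, cut at about 8.5% in these data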;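 further: 0% = DMSO-only wells as the low control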
Target sequence (P78536 215-824 limits assumed): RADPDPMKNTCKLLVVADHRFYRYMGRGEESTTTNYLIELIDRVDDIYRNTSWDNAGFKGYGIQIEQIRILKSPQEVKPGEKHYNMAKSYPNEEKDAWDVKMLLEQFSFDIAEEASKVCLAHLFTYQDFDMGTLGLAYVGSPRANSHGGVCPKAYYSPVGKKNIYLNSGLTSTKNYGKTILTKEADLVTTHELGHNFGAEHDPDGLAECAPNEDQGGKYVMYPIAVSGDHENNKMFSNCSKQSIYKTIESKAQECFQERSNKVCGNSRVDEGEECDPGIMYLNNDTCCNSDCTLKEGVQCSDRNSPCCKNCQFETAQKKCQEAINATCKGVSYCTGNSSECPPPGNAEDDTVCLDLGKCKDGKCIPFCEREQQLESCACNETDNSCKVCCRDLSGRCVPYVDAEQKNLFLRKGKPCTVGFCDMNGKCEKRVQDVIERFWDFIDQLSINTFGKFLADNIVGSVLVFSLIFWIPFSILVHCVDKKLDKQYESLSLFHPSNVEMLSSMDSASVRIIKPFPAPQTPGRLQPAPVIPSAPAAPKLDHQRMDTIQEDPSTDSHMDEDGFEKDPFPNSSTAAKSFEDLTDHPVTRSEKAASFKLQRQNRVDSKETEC
FAS-TE inh conf: FAS thioesterase (human) inhibition, confirmation | shares compounds with FAS TE block | recombinant FAS-TE, OMFH fluorogenic substrate, fluorescence | inhibition, % at 15 µM | hit rate 45% among 2,300;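 active means compounds inhibiting the enzyme by at least 50% at 15 µM in any one of the replicates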;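 further: 0% = enzyme with DMSO only and 100% = wells lacking enzyme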
KLK7 act conf: proKLK7 activation, confirmation; activation, % at 7 µM; shares compounds with KLK7 zymogen act; AID 686949; hit rate 68% among 3,200; purified proKLK7, EDANS-DABCYL substrate fluorescence; scaled: vehicle 0, mature enzyme 100;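 active means activation, as change over the incubation, above the mean of all tested compounds plus 3 SD, cut at about 13% in these data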
EDANS interfere: optically interferes with EDANS-DABCYL signal, flagging KLK7 hits. shares compounds with KLK7 zymogen act. EDANS-DABCYL substrate fluorescence interference, no enzyme, 4 h; solvent 0%, active enzyme control 100%. activation, % at 7 µM. hit rate 80% among 3,200. AID 686952;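 active means activation above the all-compound mean plus 3 SD, ignoring values outside control-based bounds, cut at about 4.8% in these data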;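 further: value is the 4 h activation minus the activation read at time zero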
EDANS interf: EDANS fluorescence interference in dose response, no enzyme. EC50, µM. shares compounds with KLK7 zymogen act. AID 720493. hit rate 20% among 250. EDANS-DABCYL peptide fluorescence interference;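 active means compounds that raise the fluorescence signal in this interference counterscreen, with EC50 at or below 10 µM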;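 further: intact quenched peptide substrate alone read at 355 nm excitation and 520 nm emission; signal is fluorescence gain from T0 to T4 after four hours at room temperature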
ADAM10 confirm: human ADAM10 inhibition, confirmation; AID 743208; hit rate 1% among 2,100; shares compounds with ADAM10 inh; inhibition, % at 6.95 µM; ADAM10 QFRET peptide cleavage, EDANS fluorescence;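 active means inhibition above about 20% chosen separately for each screening run, limit read from the data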;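 further: 0% = DMSO wells and 100% = marimastat wells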
ADAM17 counter: counter-screen for ADAM10 exosite inhibitors: inhibitors of human ADAM17; hit rate 0.5% among 2,100; inhibition, % at 6.95 µM; ADAM17 QFRET peptide cleavage, EDANS fluorescence; shares compounds with ADAM10 inh;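 active means mean triplicate inhibition above the solvent-only control wells' mean plus 3 SD, cut at about 12% in these data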;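 further: 0% = DMSO wells and 100% = marimastat wells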
* hit, by the source's call. In the library only some 4.6% were active in any assay of this set; here they are far more common.

CCN(CC)C(=O)c1[nH]cnc1C(=O)NCc1ccc(CNC(=O)OC(C)(C)C)cc1 was read as NR3A LBD binder -1, ADAM10 inh -6, FAS TE block -12, KLK7 zymogen act 0 and ADAM17 inh 0.
COC(=O)[C@]12C=CCN1[C@H](c1ccc(OC)c(OC)c1)c1c(c3ccccc3n1S(=O)(=O)c1ccc(C)cc1)C2 was read as ADAM10 inh -24, KLK7 zymogen act -1 and ADAM17 inh -8.
`COc1ccc(C2CC(c3ccccc3)=NN2S(=O)(=O)c2ccc(C)cc2)c(OC)c1` (stereo unspecified) gave NR3A LBD binder 4, ADAM10 inh 23*, FAS TE block 58*, KLK7 zymogen act -1, ADAM17 inh 7, FAS-TE inh conf 12, ADAM10 confirm 7 and ADAM17 counter 2.
For Cc1[nH]n2c(=O)cc(-c3ccc([N+](=O)[O-])cc3)nc2c1-c1ccccc1 the results were NR3A LBD binder 14*, ADAM10 inh 23*, FAS TE block 59*, KLK7 zymogen act 1, ADAM17 inh 8, FAS-TE inh conf 77*, ADAM10 confirm 2 and ADAM17 counter 1.
CNC(=O)c1cc(S(=O)(=O)NC2CCCCCC2)ccc1C was read as NR3A LBD binder -1, ADAM10 inh -11, FAS TE block -5, KLK7 zymogen act 0 and ADAM17 inh -7.
`Cn1c(=O)c(=O)n(C)c2cc(S(=O)(=O)N3CCN(c4ccccc4Cl)CC3)ccc21` gave ADAM10 inh 5, KLK7 zymogen act 0 and ADAM17 inh 6.
For O=C1NC(c2ccc(Br)cc2)Nc2ccccc21 (stereo unspecified) the results were NR3A LBD binder -2, ADAM10 inh inactive, FAS TE block -3, KLK7 zymogen act 14*, ADAM17 inh -256, KLK7 act conf 21*, EDANS interfere 15* and EDANS interf >70.
For C[C@@]12C(=O)Nc3cc(F)c(F)cc3C(=O)N1[C@H]1c3ccccc3OC[C@@H]1[C@@H]2c1ccccc1 the results were NR3A LBD binder 0, ADAM10 inh 21*, FAS TE block 76*, KLK7 zymogen act 0, ADAM17 inh 10*, FAS-TE inh conf 44*, ADAM10 confirm 7 and ADAM17 counter 4.
COc1ccc(OC)c(/C=C/C(=O)OCC(=O)NCc2ccco2)c1 was read as NR3A LBD binder 2, ADAM10 inh -130, FAS TE block -3, KLK7 zymogen act 23*, ADAM17 inh -41, KLK7 act conf 17*, EDANS interfere 14* and EDANS interf >70.
`Cc1ccccc1CN1CCCCC(NC(=O)c2cccc(F)c2)C1=O` (stereo unspecified) gave ADAM10 inh -2, KLK7 zymogen act 0 and ADAM17 inh -2.
`Cc1ccc(NC(=O)C(C)c2ccc([N+](=O)[O-])cc2)cc1Cl` (stereo unspecified) gave NR3A LBD binder 12*, ADAM10 inh 24*, FAS TE block 59*, KLK7 zymogen act 0, ADAM17 inh 7, FAS-TE inh conf 45, ADAM10 confirm 5 and ADAM17 counter 1.
Clc1ccc(Sc2cnc3ccccc3n2)cc1 was read as NR3A LBD binder 2, ADAM10 inh -9, FAS TE block 9, KLK7 zymogen act 0 and ADAM17 inh -4.
For CCOCCCn1c(=NC(=O)c2ccco2)c(C(=O)OCC)cc2c(=O)n3cccc(C)c3nc21 the results were NR3A LBD binder 1, ADAM10 inh inactive, FAS TE block 67*, KLK7 zymogen act 39*, ADAM17 inh inactive, FAS-TE inh conf 2, KLK7 act conf 23*, EDANS interfere 9.2* and EDANS interf inactive.
Screening O=C1Nc2ccc(S(=O)(=O)N3CCCCCC3)c3cccc1c23 returned NR3A LBD binder 3, ADAM10 inh -108, FAS TE block -5, KLK7 zymogen act 2 and ADAM17 inh -29.
Screening O=C(NC(Cc1c[nH]c2ccccc12)C(=O)Nc1ccc(F)c([N+](=O)[O-])c1)c1cccs1 (stereo unspecified) returned NR3A LBD binder 5, ADAM10 inh 20*, FAS TE block 63*, KLK7 zymogen act -1, ADAM17 inh 8, FAS-TE inh conf 63*, ADAM10 confirm 4 and ADAM17 counter 2.
Screening CCOC(=O)c1cc2c(=O)n3ccccc3nc2n(Cc2ccco2)c1=NC(=O)c1ccc(OC)cc1 returned NR3A LBD binder -9, ADAM10 inh inactive, FAS TE block 64*, KLK7 zymogen act 13*, ADAM17 inh inactive, FAS-TE inh conf 47*, KLK7 act conf 105* and EDANS interfere 104*.
Screening Cc1c(Cl)c(=O)oc2cc(OCC(=O)N3CCCC(C)C3)ccc12 (stereo unspecified) returned NR3A LBD binder -2, ADAM10 inh inactive, FAS TE block 64*, KLK7 zymogen act 45*, ADAM17 inh inactive, FAS-TE inh conf 63*, KLK7 act conf 70* and EDANS interfere 69*.
O=C1OCCN1C(=O)[C@H]1[C@H](c2ccc([N+](=O)[O-])cc2)C(c2cccc(Cl)c2)=NN1c1ccc(Br)cc1 was read as NR3A LBD binder 7, ADAM10 inh 24*, FAS TE block 87*, KLK7 zymogen act 1, ADAM17 inh 6, FAS-TE inh conf 6, ADAM10 confirm 14 and ADAM17 counter 5.
`CC(=O)NC(Cc1ccc2c(c1)OCO2)C(=O)N1CCCN(C(C)=O)CC1` (stereo unspecified) gave ADAM10 inh -7, KLK7 zymogen act 0 and ADAM17 inh -2.
For COc1cccc(C(=O)Nc2cccc(-c3nnc(-c4ccccc4)o3)c2)c1 the results were NR3A LBD binder 7, ADAM10 inh 6, FAS TE block 24, KLK7 zymogen act 0 and ADAM17 inh 0.
